PubChem BioAssay (NCATS)
Values joined by “and” are separate entries in the source; they are usually repeats but may differ in a detail not shown here. Equal entries are not always repeated. Records with an inconclusive call do not appear. Active and inactive are the calls of the source. The call rests on the fitted dose curve; in most records, active means well fitted inhibition curve with a large enough effect; inconclusive means small, poorly fitted or top-dose-only effect; inactive means flat fitted curve, though single readings scatter.

Columns and labels:
KB-3-1 = assay: Cytotoxic Profiling of Annotated Libraries Using Quantitative High-Throughput Screening (AID 1296008); conditions: Five cell lines viability, CellTiter-Glo ATP luminescence, 48-72 h; max response: hits give low values
Outline: (§1)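 Cytotoxicity was measured as CellTiter-Glo ATP luminescence, read after 10 min at room temperature. Compound treatment of the cells lasted 48 or 72 hr at 37 degrees Celsius in a qHTS format.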

NIH3T3 [1] = assay: as above; conditions: Five cell lines viability, CellTiter-Glo ATP luminescence, 48-72 h; max response: hits give low values
Outline: as §1

HACAT = assay: qHTS assay to identify novel small-molecules to repurpose for Merkel cell carcinoma treatment (AID 1296009); conditions: MCC and control cell lines, CellTiter-Glo viability, 72 h; at 44.8 µM (top of the series) unless noted
Outline: (§2)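 Cell viability, measured as CellTiter-Glo luminescence, was normalized between DMSO and no-cell wells. The cells had been exposed to 8- or 11-point compound dilutions for 72 hr at 37 degree celsius.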

HEK293T = assay: as above; conditions: MCC and control cell lines, CellTiter-Glo viability, 72 h; series mostly up to 44.8 µM
Outline: as §2

MCC-13 = assay: as above; conditions: MCC and control cell lines, CellTiter-Glo viability, 72 h; series mostly up to 46 µM
Outline: as §2

MCC-26 = assay: as above; conditions: MCC and control cell lines, CellTiter-Glo viability, 72 h; series mostly up to 46 µM
Outline: as §2

MKL-1 = assay: as above; conditions: MCC and control cell lines, CellTiter-Glo viability, 72 h; series mostly up to 46 µM
Outline: as §2

MKL-2 = assay: as above; conditions: MCC and control cell lines, CellTiter-Glo viability, 72 h; series mostly up to 46 µM
Outline: as §2

NIH3T3 [2] = assay: as above; conditions: MCC and control cell lines, CellTiter-Glo viability, 72 h; at 44.8 µM (top of the series) unless noted
Outline: as §2

UISO = assay: as above; conditions: MCC and control cell lines, CellTiter-Glo viability, 72 h; series mostly up to 46 µM
Outline: as §2
Further: nearly all actives have a fitted effect of over 60% in size.
On the % scale 0 is the no-effect control and ±100 the full control effect.

OC[C@H]1OC(O)C[C@@H](O)[C@H]1O (stereo partly drawn)
inactive: max response (KB-3-1) 2.18% | outcome (NIH3T3 [1]) | outcome (HACAT) | Potency (HEK293T) | Potency (MCC-13) | Potency (MCC-26) | Potency (MKL-1) | Potency (MKL-2) | outcome (NIH3T3 [2]) | Potency (UISO)

O=C(NNC(=O)c1ccc(CNS(=O)(=O)c2ccc(F)c(Cl)c2)cc1)c1ccccc1
inactive: max response (KB-3-1) 0.725% | outcome (NIH3T3 [1]) | outcome (HACAT) | Potency (MCC-13) | Potency (MCC-26) | Potency (MKL-1) | Potency (MKL-2) | outcome (NIH3T3 [2]) | Potency (UISO)

CCCCOc1ccc(C(=O)Nc2ccc(F)cc2F)cc1
inactive: max response (KB-3-1) 0.701% | max response (NIH3T3 [1]) -3.26% | outcome (NIH3T3 [1]) | outcome (HACAT) | Potency (MCC-13) | Potency (MCC-26) | Potency (MKL-1) | Potency (MKL-2) | outcome (NIH3T3 [2]) | Potency (UISO)

CN1C(C(=O)Nc2ccccn2)=C(O)c2sc(Cl)cc2S1(=O)=O
inactive: max response (KB-3-1) 3.99% | max response (NIH3T3 [1]) -1.3% | outcome (HACAT) | Potency (HEK293T) | Potency (MCC-13) | Potency (MCC-26) | Potency (MKL-1) | Potency (UISO)

Cn1cc(C[C@@H](N)C(=O)O)c2ccccc21
inactive: max response (KB-3-1) 4.82% | max response (NIH3T3 [1]) -2.88% | outcome (HACAT) inactive [at 17.4 µM] | Potency (MCC-13) | Potency (MCC-26) | Potency (MKL-1) | Potency (MKL-2) | Potency (UISO)

COc1cc(OC)c(NC(=O)Nc2cc(C)on2)cc1Cl
inactive: max response (KB-3-1) 3.5% | max response (NIH3T3 [1]) 2.83% | outcome (HACAT) | Potency (MCC-13) | Potency (MKL-1) | Potency (MKL-2) | Potency (UISO)

Nc1ccn(C[C@@H](CO)OCP(=O)(O)O)c(=O)n1
inactive: outcome (KB-3-1) | max response (NIH3T3 [1]) 0.667% | outcome (HACAT) inactive [at 17.4 µM] | Potency (MCC-13) | Potency (MCC-26) | Potency (MKL-1) | Potency (MKL-2) | Potency (UISO)

CC(C)(C)[C@H](NC(=O)c1ccc(N)c(Cl)c1)C(=O)N1CCC[C@@H]1C(=O)N[C@H](C#N)CC(=O)O
inactive: max response (KB-3-1) 5.36% | outcome (NIH3T3 [1]) | outcome (HACAT) inactive [at 4.96 µM] | activity change, negative = cytotoxicity (MCC-13) 7.54% [at 4.84 µM] | activity change, negative = cytotoxicity (MCC-26) -4.4% [at 4.84 µM] | activity change, negative = cytotoxicity (MKL-1) 0.918% [at 4.84 µM] | outcome (NIH3T3 [2]) inactive [at 4.96 µM] | activity change, negative = cytotoxicity (UISO) 4.89% [at 4.84 µM]

CC(C=CC=C(C)C=CC1=C(C)CCCC1(C)C)=CC=CC=C(C)C=CC=C(C)C=CC1=C(C)CCCC1(C)C
inactive: max response (KB-3-1) 8.98% | max response (NIH3T3 [1]) -4.98% | outcome (HACAT) | Potency (MCC-13) | Potency (MCC-26) | Potency (MKL-1) | Potency (UISO)

COc1ccc(CCC(=O)c2c(O)cc(O[C@@H]3O[C@H](CO)[C@@H](O)[C@H](O)[C@@H]3O[C@@H]3O[C@@H](C)[C@H](O)[C@@H](O)[C@@H]3O)cc2O)cc1O
inactive: max response (KB-3-1) -1.61% | outcome (NIH3T3 [1]) | outcome (HACAT) | Potency (MCC-13) | Potency (MKL-1) | Potency (MKL-2) | outcome (NIH3T3 [2]) | Potency (UISO)

C[N+]1(C)[C@@H]2C[C@@H](OC(=O)C(O)(c3cccs3)c3cccs3)C[C@H]1[C@@H]1O[C@@H]12
inactive: outcome (KB-3-1) | max response (NIH3T3 [1]) -6.05% | outcome (HACAT) | Potency (MCC-13) | Potency (MCC-26) | Potency (MKL-1) | Potency (MKL-2) | Potency (UISO)

C=C1C[C@@]2(O)O[C@@]3(C[C@H]2C(C)C)[C@H](C)CC[C@H]13
inactive: outcome (KB-3-1) | max response (NIH3T3 [1]) 2.78% | outcome (HACAT) | Potency (MCC-13) | Potency (MCC-26) | Potency (MKL-1) | Potency (MKL-2) | Potency (UISO)

CN(N=O)C(=O)N[C@H]1C(O)OC(CO)[C@@H](O)[C@H]1O (stereo partly drawn)
inactive: max response (KB-3-1) 2.81% | max response (NIH3T3 [1]) -17.4% | outcome (HACAT) | Potency (MCC-13) | Potency (MCC-26) | Potency (MKL-1) | Potency (MKL-2) | Potency (UISO)

c1ccc2c(Oc3nc(Nc4ccc(N5CCOCC5)cc4)c4ncn(C5CCCCC5)c4n3)cccc2c1
inactive: max response (KB-3-1) 8.53% | max response (NIH3T3 [1]) 1.5% and -0.0324% | outcome (HACAT) | Potency (MCC-13) | Potency (MCC-26) | Potency (MKL-1) | Potency (MKL-2) | Potency (UISO)

C[C@@H](NCc1cc2ccccc2[nH]1)c1cccc2ccccc12
inactive: max response (KB-3-1) 3.8% | max response (NIH3T3 [1]) 2.38% | outcome (HACAT) | Potency (MCC-13) | Potency (MCC-26) | Potency (MKL-1) | Potency (MKL-2) | Potency (UISO)

OCCN1C[C@H](O)[C@@H](O)[C@H](O)[C@@H]1CO
inactive: outcome (KB-3-1) | max response (NIH3T3 [1]) -2.06% | outcome (HACAT) | Potency (MCC-13) | Potency (MCC-26) | Potency (MKL-1) | Potency (MKL-2) | Potency (UISO)

O=C(NCc1ccccc1)[C@H](Cc1ccccc1)NC(=O)[C@@H]1O[C@@H]1C(=O)NCCc1ccc(O)cc1
inactive: max response (KB-3-1) 8.9% | max response (NIH3T3 [1]) 3.87% | outcome (HACAT) | Potency (MCC-13) | Potency (MCC-26) | Potency (MKL-1) | Potency (UISO)
